uPA generation: blocks generation of uPA at the cell surface. Potency, µM (highest dose often 38.3 µM), inactives show at the top dose activity change, negative = inhibition, hits mostly inhibitors. AID 540303. hit rate 0.31% among 330,000. cell surface uPA generation assay, qHTS; active = well fitted inhibition curve with a large enough effect; inconclusive = small, poorly fitted or top-dose-only effect; inactive = no such curve, though single readings can be large or run the other way; tested in mouse RAW 264.7 cells; also: potency is read from the fitted curve at half-maximal effect; % is scaled to controls: 0 for no effect and ±100 for the full control effect; nearly all actives have a fitted effect of over 55% in size
TSG101-PTAP inh: blocks PTAP/TSG101 interaction to inhibit HIV-1 budding; Fluorescence polarization, FITC-PTAP peptide / Tsg101 binding; Q99816; Potency, µM (highest dose often 115 µM), without a hit: top-dose activity change, negative = inhibition, actives largely listed as inhibitors; 340,000 tested, under 10 active; active = well fitted inhibition curve with a large enough effect in the main read-out, with a control signal flat, not every such curve was filed as active; inconclusive = small, poorly fitted or top-dose-only effect, or effect the other way, or a change in a side signal; inactive = no such curve, though single readings can be large or run the other way; also: potency is read from the fitted curve at half-maximal effect; % of control where 0% means no effect
Target sequence (Q99816 whole entry, looked up): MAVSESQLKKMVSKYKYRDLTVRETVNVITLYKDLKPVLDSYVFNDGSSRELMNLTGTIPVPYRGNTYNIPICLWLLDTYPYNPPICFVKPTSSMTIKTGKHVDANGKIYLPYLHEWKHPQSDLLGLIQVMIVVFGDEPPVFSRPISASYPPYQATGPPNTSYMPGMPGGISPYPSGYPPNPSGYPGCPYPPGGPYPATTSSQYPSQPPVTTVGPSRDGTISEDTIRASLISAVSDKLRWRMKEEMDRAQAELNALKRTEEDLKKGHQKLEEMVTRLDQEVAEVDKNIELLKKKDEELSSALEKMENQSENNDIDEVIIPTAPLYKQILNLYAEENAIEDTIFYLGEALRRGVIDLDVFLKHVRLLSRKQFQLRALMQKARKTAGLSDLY
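Fluorescence polarization binding of Tsg101 binding domain (10 uM final) to FITC-labeled PTAP peptide (50 nM final) in HEPES pH 7.5 buffer with NaCl, Tween 20, EDTA, TCEP. Compounds added before peptide; binding 20 min at RT.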
TSHR antagonist: human thyrotropin receptor antagonism. P16473. TSHR-expressing cells, TSH-stimulated cAMP HTRF, 2 h; stronger effect = lower value. activity change, negative = inhibition, % at 11.5 µM. hit rate 0.2% among 330,000;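 active = activity change below a set negative limit, meaning inhibition stronger than a set level, cut at about -70% in these data; inconclusive = activity change between two set negative limits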; also: % is scaled to controls: 0 for no effect and ±100 for the full control effect
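Inhibition of cAMP made by TSHR-expressing cells under TSH stimulation (4nM final, EC80; 2 h, 37 deg C) is quantified with a one-step lysis HTRF kit, anti-cAMP cryptate versus cAMP-d2.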
VDR inh: vitamin D3 receptor (human) inhibition; P11473; VDR-SRC2-3 peptide fluorescence polarization, 2 h; AID 504847; Potency, µM, for the others: max response, negative = inhibition, usual class: inhibitors; hit rate 0.93% among 400,000; also: potency is read from the fitted curve at half-maximal effect; % is scaled to controls: 0 for no effect and ±100 for the full control effect
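Fluorescence polarization assay measuring small-molecule disruption of VDR binding to the coregulator peptide SRC2-3. Compounds were pin-transferred (23 nl) into the reagent mix and incubated 2 h at room temperature before reading.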
PLK1 PBD inh: blocks phosphopeptide binding to human PLK1 polo-box domain. Potency, µM, for inactives: max response, negative = inhibition, hits mostly inhibitors. hit rate 2.8% among 360,000. Plk1 PBD binding of FITC phosphopeptide, fluorescence polarization. P53350; also: potency is read from the fitted curve at half-maximal effect; series mostly up to about 57 µM; % is scaled to controls: 0 for no effect and ±100 for the full control effect; nearly all actives have a fitted effect of over 65% in size
An asterisk follows results filed as active; ? = inconclusive; . = not tested or not shown. Rows were chosen to be rich in hits. Some 3.1% of all compounds tested hit in one or more screens of this group. Unless noted, calls follow the shape of the dose curve; as a rule, active = well fitted curve in the direction sought with a large enough effect; inconclusive = small, poorly fitted or top-dose-only effect, or another doubt; inactive = no such curve, though single readings can be large; an effect the other way counts as inactive or inconclusive.

SMILES	uPA generation	TSG101-PTAP inh	TSHR antagonist	VDR inh	PLK1 PBD inh
CC1CCCN(c2nc(-c3ccccc3O)nc3ccccc23)C1 (stereo not drawn)	.	.	.	-18.1%	.
CCOc1ccc(-c2cn3ccccc3n2)cc1[N+](=O)[O-]	-10.3%	-8.7%	-8.3	-7.2%	-0.7%
O=C(CNC(=O)c1ccc(Cl)cc1)Nc1ccc(S(=O)(=O)Nc2ncccn2)cc1	1.4%	1.4%	1.0	5.5%	-2.8%
O=C1C(=O)c2ccccc2C(O)=C1c1cccc([N+](=O)[O-])c1	-13.0%	-4.6%	-5.2	-16.0%	26.7µM*
O=C1Nc2ccccc2C1(O)C/C(=N/O)c1ccccc1 (stereo not drawn)	-1.4%	-3.0%	3.7	?	26.7µM*
Cc1cc(N)ccc1-n1c(C)ccc1C	-2.0%	-2.0%	-3.2	?	-4.8%
CCNC(=S)N(CCc1c(C)[nH]c2ccc(C)cc12)Cc1cccnc1	0.7%	-7.9%	-3.9	-5.6%	-7.3%
Cc1ccc2nc(N3CC(C)OC(C)C3)nc(-c3ccccc3)c2c1 (stereo not drawn)	-8.9%	-3.1%	15.2	-9.3%	-0.7%
CCCCOc1ccc(S(=O)(=O)n2c(C)nc3ccccc32)cc1	-1.1%	0.6%	-26.5	10.8%	-1.9%
O=C(O)c1ccc(OCCCCCCOC2CCCCO2)cc1 (stereo not drawn)	5.9%	-3.5%	-2.9	?	26.7µM*
O=C(c1csnn1)N1CCC2(CC1)CN(c1ccccn1)C2	.	.	.	5.0%	.
Cc1[nH][nH]c(=O)c1C(c1ccccc1[N+](=O)[O-])C(C#N)C#N (stereo not drawn)	1.4%	-3.5%	4.4	2.1%	-21.0%
CCCn1c(=O)sc2cc(NC(=O)c3ccccc3OCC)ccc21	.	.	.	-3.8%	.
Fc1ccc(NC(=S)NCCc2ccc(Cl)cc2)cc1	4.5%	2.0%	-5.4	-11.8%	-16.3%
Cn1cnc([N+](=O)[O-])c1S(=O)(=O)Oc1cccc2ccccc12	-14.7%	-10.7%	.	?	8.44µM*
O=C(O)C1Nc2c(C(=O)N3CCOCC3)cccc2C2C=CCC12 (stereo not drawn)	15.2%	2.1%	7.5	?	11.9µM*
CCOc1cccc(/C=N/NS(=O)(=O)c2ccc(C)c([N+](=O)[O-])c2)c1O	5.9%	1.3%	-3.0	15.2%	29.9µM*
COc1cc(OC)cc(-c2nnc(SCc3ccc(C(=O)O)cc3)o2)c1	-2.5%	-4.2%	-17.8	?	18.9µM*
Cc1ccc(NC(=O)Cn2c(=O)n(Cc3nc(C)no3)c(=O)c3ccccc32)c(Cl)c1	.	.	.	7.4%	.
CCOc1ccc(NC(=O)C2CCN(c3nc4ccccc4[nH]3)CC2)cc1	.	.	.	-2.9%	.
CC1CCN(C(=O)C(C)OC(=O)CSc2ccc([N+](=O)[O-])cc2)CC1 (stereo not drawn)	-12.1%	-5.1%	-0.2	?	15µM*
CC(Cc1c[nH]c2ccccc12)NC(N)=O (stereo not drawn)	.	3.8%	9.5	1.7%	-8.3%
Cc1nn(CC(=O)NCc2ccc(F)cc2)c2ccccc12	.	.	.	1.7%	.
O=C(OCc1cnc(Cl)s1)c1c(F)cccc1F	1.3%	-7.8%	2.4	-28.0%	23.8µM*
Cc1no[n+]([O-])c1COc1ccc(/C=C2\NC(=S)NC2=O)cc1	-1.8%	-2.3%	-7.1	-2.9%	-6.9%
SMILES	uPA generation	TSG101-PTAP inh	TSHR antagonist	VDR inh	PLK1 PBD inh
COc1ccc(CNC(=O)CN2C(=O)COc3ccc(S(=O)(=O)Nc4ccccc4)cc32)cc1	.	.	.	3.2%	.
Cc1nnsc1C(=O)N/N=C/c1c(F)cccc1Cl	2.8%	-1.4%	3.7	-16.9%	-1.0%
CC(=O)Oc1cccc(/C=C2\C=C(c3ccc(C)cc3)OC2=O)c1	3.7%	2.2%	-6.1	?	18.9µM*
COCCCN(C(=S)Nc1c(C)cc(C)cc1C)C(C)c1ccccn1 (stereo not drawn)	4.9%	0.5%	-0.8	6.4%	23.8µM*
O=C(c1ccncc1)N1CCC2(CCN(Cc3nccs3)CC2)CC1	.	.	.	-5.4%	.
Cc1ccc(NC(=O)c2ccc(NS(=O)(=O)c3cccc4cccnc34)cc2)cc1	-6.8%	-0.1%	-4.7	19.0%	-3.3%
Cc1ccc(S(=O)(=O)N2[C@@H](c3ccc(C(C)(C)C)cc3)C(C(=O)O)=CC[C@H]2c2ccc(Cl)cc2)cc1	-22.8%	-8.6%	-23.4	?	21.2µM*
COc1ccc(CCNC(=O)c2cccc3c2C(=O)N(C2CCCCC2)C3)cc1OC	0.1%	-6.4%	-78.0*	10.4%	-6.2%
CC(=O)c1ccc(NC(=O)Cn2cnc(S(=O)(=O)N3CCC(C)CC3)c2)cc1	-9.2%	-0.3%	10.6	-16.8%	29.9µM*
O=C(Nc1ccc(F)c(Cl)c1)C1CC2CCC1C2 (stereo not drawn)	6.2%	-0.3%	.	18.5%	-10.4%
S=C(NCC1CCCO1)Nc1ccc(Cl)c(Cl)c1 (stereo not drawn)	1.2%	0.3%	-1.8	?	11.9µM*
COc1ccc2oc(C(=O)Nc3nc4ccccc4[nH]3)c(C)c2c1	3.55µM*	-6.0%	-8.2	11.5%	14.2%
COc1ccc(Cl)cc1NC(=O)CN(C1CCCCC1)S(C)(=O)=O	4.2%	-7.7%	-3.5	3.3%	29.9µM*
CCC(CC)CN1CCC(CN2C(=O)C(=O)NC[C@@H]2CC(C)C)CC1	.	.	.	.	-2.9%
CCOc1ccc(-c2csc(Cn3c(CN4CCN(C)CC4)nc4ccccc4c3=O)n2)cc1	-9.3%	0.0%	8.0	?	23.8µM*
O=C(/C=C/c1c(F)cccc1Cl)c1ccc(O)cc1	?	-5.5%	-3.8	79.4µM*	-10.2%
CC(C)Cn1c(-c2ccc(Br)cc2)c[nH]c1=S	3.7%	-1.5%	-22.6	?	16.8µM*
COc1ccc(OC)c(CCNC(=O)CCc2nnc3ccc(N4CCOCC4)nn23)c1	-4.4%	-4.8%	-4.1	-20.4%	29.9µM*
CCC(=O)Nc1ccc(Cl)c(NC(=S)NC(=O)c2ccco2)c1	-13.2%	1.4%	-6.0	-4.0%	26.7µM*
CCCCCn1c(-c2cccc(C)c2)nc2ccccc21	.	.	.	13.6%	.
CCN(CC)C(=O)CN1C(=O)/C(=C/c2ccccc2)SC1=S	-2.7%	-6.3%	-1.4	?	26.7µM*
CCOC(=O)c1cc(S(=O)(=O)N2CCN(c3cc(C)ccc3C)CC2)[nH]n1	.	.	.	0.5%	.

Screening results (PubChem BioAssay)
